“And” between values parts separate entries of the source, which are not always exact repeats. Equal entries are not always repeated.
target: C-X-C chemokine receptor type 6 (Homo sapiens) (UniProt O00574); test: apelin receptor (APJ) antagonists, SAR follow-up, counter-screen for CXCR6 antagonist project, cell-based, beta-arrestin, DiscoveRx, panel, CHO-K1 (AID 651598); conditions: CHO-K1 PathHunter beta-arrestin luminescence, antagonist mode; run 3, at 80 µM (top of the series)
Sequence (O00574 whole entry, looked up): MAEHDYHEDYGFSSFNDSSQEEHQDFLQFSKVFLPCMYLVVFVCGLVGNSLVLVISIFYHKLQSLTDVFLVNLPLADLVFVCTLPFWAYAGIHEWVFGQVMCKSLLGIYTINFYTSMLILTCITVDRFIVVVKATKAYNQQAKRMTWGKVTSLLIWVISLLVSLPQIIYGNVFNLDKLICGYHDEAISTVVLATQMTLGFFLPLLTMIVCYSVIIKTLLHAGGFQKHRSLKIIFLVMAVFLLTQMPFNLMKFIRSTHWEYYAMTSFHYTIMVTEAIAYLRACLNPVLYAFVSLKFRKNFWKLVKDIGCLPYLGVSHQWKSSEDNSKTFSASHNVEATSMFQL

| SMILES | inhibition |
| --- | --- |
| COc1cc(C(=O)NC2CC3CCC(C2)N3CC(=O)Nc2ccccc2)cc(OC)c1OC (stereo not drawn) | 56.5% and 4.53% |
| COc1cc(C(=O)NC2CC3CCCC(C2)N3CC(=O)Nc2ccccc2)cc(OC)c1OC (stereo not drawn) | 91% and 42.4% and 18.6% |
| COc1cc(C(=O)NC2CCN(CC(=O)Nc3ccccc3)CC2)cc(OC)c1OC | 6.56% |
